The text below walks through data of publication PMC7862700, “An all-to-all approach to the identification of sequence-specific readers for epigenetic DNA modifications on cytosine”.

Test in all cases: DAPPL (digital affinity profiling via proximity ligation, sequencing); 10 mM Tris-HCl pH 7.5, 50 mM NaCl, 1 mM DTT, 4% glycerol, room temperature, 30 min; GST-TFs on glutathione beads, 16-mer random dsDNA library, 0.1% formaldehyde crosslink after washing; high values mean tight binding
For one assay, the target named is T1, FLI1 (Homo sapiens, UniProt Q01543 1-452).
T1 sequence: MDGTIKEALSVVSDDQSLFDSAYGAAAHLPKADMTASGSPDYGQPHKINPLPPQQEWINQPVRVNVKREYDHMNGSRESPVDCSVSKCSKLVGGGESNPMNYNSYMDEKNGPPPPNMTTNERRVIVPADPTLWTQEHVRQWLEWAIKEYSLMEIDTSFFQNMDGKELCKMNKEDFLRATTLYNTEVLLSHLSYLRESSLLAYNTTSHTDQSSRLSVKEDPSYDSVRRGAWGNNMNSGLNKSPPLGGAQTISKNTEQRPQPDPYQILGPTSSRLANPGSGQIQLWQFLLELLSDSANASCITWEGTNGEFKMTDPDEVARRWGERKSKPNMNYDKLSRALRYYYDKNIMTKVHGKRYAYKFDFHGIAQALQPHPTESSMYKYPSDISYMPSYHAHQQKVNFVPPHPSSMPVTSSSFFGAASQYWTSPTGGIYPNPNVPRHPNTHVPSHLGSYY
The note with it: protein: recombinant; tags: N-terminal GST; dsDNA, one strand shown. The procedure, abridged:
(§1)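 A tag-only sample was pooled with DNA-barcoded human transcription factors that had been expressed in yeast as GST fusions and captured on glutathione beads. The pools were incubated for 30 min at room temperature with 200 nmole of a random double-stranded 16-mer DNA library in Tris/NaCl/DTT/glycerol buffer, then washed, crosslinked with 0.1% formaldehyde, proximity-ligated (BsaI/T4 ligase, 1 h, 37 °C), PCR-amplified and sequenced on an Illumina NextSeq500. Binding signal is each hexamer's read frequency for a factor divided by its frequency for the tag-only sample.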

The next assay concerns the target T2, ELK1 (Homo sapiens, UniProt P19419 1-428).
T2 sequence: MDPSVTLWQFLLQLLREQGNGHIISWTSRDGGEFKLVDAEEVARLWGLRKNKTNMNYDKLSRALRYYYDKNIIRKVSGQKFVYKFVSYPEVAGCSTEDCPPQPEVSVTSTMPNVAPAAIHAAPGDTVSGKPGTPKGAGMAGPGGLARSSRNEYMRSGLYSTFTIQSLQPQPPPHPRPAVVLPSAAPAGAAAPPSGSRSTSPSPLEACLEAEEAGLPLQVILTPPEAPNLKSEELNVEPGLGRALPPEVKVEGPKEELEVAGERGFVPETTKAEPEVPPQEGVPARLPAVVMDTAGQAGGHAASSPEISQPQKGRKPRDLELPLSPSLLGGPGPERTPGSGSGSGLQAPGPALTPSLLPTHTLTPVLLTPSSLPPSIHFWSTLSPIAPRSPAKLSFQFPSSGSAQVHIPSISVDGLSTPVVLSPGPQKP
The note with it: protein: recombinant; tags: N-terminal GST; dsDNA, one strand shown. The method, boiled down: as §1

The next assay has as its target T3, GABPA (Homo sapiens, UniProt Q06546 1-454).
T3 sequence: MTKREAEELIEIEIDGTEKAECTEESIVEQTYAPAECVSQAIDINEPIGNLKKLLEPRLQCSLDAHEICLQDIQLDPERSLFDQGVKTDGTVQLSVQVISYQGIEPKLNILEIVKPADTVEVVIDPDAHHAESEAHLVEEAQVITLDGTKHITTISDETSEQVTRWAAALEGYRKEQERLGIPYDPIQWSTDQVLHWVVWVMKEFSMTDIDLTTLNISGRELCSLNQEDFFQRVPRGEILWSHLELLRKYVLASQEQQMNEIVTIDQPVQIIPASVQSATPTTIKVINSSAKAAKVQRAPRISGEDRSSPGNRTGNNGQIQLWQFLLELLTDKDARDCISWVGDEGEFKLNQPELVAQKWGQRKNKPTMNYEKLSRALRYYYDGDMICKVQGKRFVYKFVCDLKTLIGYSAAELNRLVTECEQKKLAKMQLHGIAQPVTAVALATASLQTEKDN
The note with it: protein: recombinant; tags: N-terminal GST; dsDNA, one strand shown. The method, boiled down: as §1

For a further assay, the target named is T4, ERG (Homo sapiens, UniProt P11308 1-479).
T4 sequence: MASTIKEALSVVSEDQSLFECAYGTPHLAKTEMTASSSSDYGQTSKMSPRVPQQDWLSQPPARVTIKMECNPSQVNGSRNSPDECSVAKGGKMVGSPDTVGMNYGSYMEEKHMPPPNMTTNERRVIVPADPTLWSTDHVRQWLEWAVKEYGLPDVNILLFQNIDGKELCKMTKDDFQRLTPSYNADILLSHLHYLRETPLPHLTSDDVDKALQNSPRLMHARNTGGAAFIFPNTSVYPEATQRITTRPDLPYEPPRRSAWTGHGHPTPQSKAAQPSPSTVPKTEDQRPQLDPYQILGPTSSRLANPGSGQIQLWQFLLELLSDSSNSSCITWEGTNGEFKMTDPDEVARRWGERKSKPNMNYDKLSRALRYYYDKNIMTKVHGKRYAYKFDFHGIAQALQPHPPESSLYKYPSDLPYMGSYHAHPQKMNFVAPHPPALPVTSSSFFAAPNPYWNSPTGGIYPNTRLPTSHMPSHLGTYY
The note with it: protein: recombinant; tags: N-terminal GST; dsDNA, one strand shown. The method, boiled down: as §1

A further assay has as its target ELF1 (Homo sapiens, UniProt P32519 1-619). Particulars: protein: recombinant; tags: N-terminal GST; dsDNA, one strand shown. The procedure, abridged: as §1
For a further assay, the target named is T5, EHF (Homo sapiens, UniProt Q9NZC4 1-300).
T5 sequence: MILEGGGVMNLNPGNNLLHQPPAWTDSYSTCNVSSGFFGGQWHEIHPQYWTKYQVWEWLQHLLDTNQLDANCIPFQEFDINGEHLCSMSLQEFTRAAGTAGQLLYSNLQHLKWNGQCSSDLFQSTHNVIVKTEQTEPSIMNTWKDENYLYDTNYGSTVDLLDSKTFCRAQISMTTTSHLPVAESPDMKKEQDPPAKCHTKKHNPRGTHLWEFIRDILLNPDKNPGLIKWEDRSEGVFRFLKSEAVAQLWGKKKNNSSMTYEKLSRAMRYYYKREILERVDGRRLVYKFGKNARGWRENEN
The note with it: protein: recombinant; tags: N-terminal GST; dsDNA, one strand shown. The method, boiled down:
as §1

The target of another assay is SPI1 (Homo sapiens, UniProt P17947 1-270). The note with it: protein: recombinant; tags: N-terminal GST; dsDNA, one strand shown. The method, boiled down:
as §1

A further assay deals with SPIB (Homo sapiens, UniProt Q01892 1-262). Particulars: protein: recombinant; tags: N-terminal GST; dsDNA, one strand shown. The procedure, abridged: as §1
Sequence of SPIB (Q01892 whole entry): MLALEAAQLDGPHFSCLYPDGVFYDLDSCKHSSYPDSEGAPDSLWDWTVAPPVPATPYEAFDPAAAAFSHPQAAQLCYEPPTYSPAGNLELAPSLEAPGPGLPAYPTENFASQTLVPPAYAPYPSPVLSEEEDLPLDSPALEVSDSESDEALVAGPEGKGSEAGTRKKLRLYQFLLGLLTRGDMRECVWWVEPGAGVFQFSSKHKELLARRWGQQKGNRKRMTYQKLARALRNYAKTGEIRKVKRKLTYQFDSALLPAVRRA
The target in the next assay is T6, ELK3 (Homo sapiens, UniProt P41970 1-407).
T6 sequence: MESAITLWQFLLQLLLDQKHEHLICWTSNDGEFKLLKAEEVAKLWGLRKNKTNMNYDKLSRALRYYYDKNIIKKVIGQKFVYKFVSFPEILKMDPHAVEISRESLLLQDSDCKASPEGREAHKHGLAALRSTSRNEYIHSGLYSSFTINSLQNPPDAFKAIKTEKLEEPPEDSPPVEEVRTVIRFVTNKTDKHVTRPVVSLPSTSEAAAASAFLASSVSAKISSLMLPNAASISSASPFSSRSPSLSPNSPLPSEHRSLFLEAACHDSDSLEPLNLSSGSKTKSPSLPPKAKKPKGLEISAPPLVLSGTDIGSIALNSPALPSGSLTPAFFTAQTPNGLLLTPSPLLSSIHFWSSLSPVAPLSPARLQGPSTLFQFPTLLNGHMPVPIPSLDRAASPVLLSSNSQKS
The note with it: protein: recombinant; tags: N-terminal GST; dsDNA, one strand shown. The method, boiled down:
as §1

The next assay addresses T7, FEV (Homo sapiens, UniProt Q99581 1-238).
T7 sequence: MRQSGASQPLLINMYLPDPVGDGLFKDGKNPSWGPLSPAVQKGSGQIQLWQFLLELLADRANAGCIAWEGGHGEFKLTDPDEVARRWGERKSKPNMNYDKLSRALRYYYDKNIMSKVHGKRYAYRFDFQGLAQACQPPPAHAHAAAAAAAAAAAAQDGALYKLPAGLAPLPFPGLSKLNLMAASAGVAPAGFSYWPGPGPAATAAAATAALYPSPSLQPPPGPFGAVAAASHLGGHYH
The note with it: protein: recombinant; tags: N-terminal GST; dsDNA, one strand shown. The procedure, abridged: as §1

A further assay has as its target ETV5 (Homo sapiens, UniProt P41161 1-510). Particulars: protein: recombinant; tags: N-terminal GST; dsDNA, one strand shown. The method, boiled down: as §1
A further assay concerns the target HSF1 (Homo sapiens, UniProt Q00613 1-529). The note with it: protein: recombinant; tags: N-terminal GST; chain copies: 3; dsDNA, one strand shown. The procedure, abridged:
as §1

In a further assay the target is T8, SPIC (Homo sapiens, UniProt Q8N5J4 1-248).
T8 sequence: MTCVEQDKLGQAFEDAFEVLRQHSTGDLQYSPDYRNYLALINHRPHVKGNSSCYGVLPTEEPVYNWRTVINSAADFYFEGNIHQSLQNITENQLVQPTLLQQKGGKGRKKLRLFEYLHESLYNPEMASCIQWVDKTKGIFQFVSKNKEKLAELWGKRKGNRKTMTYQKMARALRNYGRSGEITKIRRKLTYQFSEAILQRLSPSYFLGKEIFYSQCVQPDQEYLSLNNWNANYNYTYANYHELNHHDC
Particulars: protein: recombinant; tags: N-terminal GST; dsDNA, one strand shown. The procedure, abridged: as §1

A further assay deals with ELF4 (Homo sapiens, UniProt Q99607 1-663). The note with it: protein: recombinant; tags: N-terminal GST; dsDNA, one strand shown. The procedure, abridged:
as §1

For the next assay, the target named is T9, ELK4 (Homo sapiens, UniProt P28324-2 1-405).
T9 sequence: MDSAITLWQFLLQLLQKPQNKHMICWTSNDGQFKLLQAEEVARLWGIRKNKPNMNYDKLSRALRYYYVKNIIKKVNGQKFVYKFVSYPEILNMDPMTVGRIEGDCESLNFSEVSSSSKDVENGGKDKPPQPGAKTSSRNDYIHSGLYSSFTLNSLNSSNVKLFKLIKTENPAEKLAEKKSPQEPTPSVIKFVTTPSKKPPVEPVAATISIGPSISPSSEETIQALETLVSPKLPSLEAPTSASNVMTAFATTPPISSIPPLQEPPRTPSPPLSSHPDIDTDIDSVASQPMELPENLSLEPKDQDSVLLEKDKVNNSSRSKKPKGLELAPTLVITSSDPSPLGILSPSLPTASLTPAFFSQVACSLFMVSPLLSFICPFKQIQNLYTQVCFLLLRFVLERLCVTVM
Particulars: protein: recombinant; tags: N-terminal GST; dsDNA, one strand shown. The method, boiled down: as §1

For a further assay, the target named is T10, ETV2 (Homo sapiens, UniProt O00321 1-342).
T10 sequence: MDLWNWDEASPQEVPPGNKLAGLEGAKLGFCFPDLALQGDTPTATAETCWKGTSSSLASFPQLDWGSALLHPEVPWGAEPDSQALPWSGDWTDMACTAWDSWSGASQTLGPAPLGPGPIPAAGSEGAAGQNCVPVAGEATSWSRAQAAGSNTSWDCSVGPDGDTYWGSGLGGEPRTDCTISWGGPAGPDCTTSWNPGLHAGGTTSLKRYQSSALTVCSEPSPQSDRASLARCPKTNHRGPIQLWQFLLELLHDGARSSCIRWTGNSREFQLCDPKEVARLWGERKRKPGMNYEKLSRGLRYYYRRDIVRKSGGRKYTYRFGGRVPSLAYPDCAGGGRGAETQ
Particulars: protein: recombinant; tags: N-terminal GST; dsDNA, one strand shown. The method, boiled down:
as §1

The target of another assay is T11, ELF3 (Homo sapiens, UniProt P78545 1-371).
T11 sequence: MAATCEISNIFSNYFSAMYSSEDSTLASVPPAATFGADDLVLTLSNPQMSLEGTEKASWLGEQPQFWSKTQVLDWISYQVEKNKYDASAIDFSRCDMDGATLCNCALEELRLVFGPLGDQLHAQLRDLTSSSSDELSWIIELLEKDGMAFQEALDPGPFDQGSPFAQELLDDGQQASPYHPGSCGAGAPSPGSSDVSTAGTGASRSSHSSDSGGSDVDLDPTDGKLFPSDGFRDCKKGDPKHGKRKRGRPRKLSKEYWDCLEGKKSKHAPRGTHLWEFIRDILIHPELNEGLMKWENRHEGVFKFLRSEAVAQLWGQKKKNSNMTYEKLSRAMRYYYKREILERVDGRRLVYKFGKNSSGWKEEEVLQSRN
The note with it: protein: recombinant; tags: N-terminal GST; dsDNA, one strand shown. The procedure, abridged: as §1

For the next assay, the target named is CRX (Homo sapiens, UniProt O43186 1-299). Particulars: protein: recombinant; tags: N-terminal GST; dsDNA, one strand shown. The method, boiled down: as §1
Sequence of CRX (O43186 whole entry): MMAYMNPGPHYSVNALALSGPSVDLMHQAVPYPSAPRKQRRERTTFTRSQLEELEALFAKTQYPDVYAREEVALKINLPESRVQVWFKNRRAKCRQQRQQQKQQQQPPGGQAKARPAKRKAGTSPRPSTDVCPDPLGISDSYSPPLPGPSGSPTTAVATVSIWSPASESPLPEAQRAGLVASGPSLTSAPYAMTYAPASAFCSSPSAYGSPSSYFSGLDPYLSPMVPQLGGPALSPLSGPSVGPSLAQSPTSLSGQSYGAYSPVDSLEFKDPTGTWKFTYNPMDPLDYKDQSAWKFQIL
In the next assay the target is ETV1 (Homo sapiens, UniProt P50549 1-477). The note with it: protein: recombinant; tags: N-terminal GST; dsDNA, one strand shown. The method, boiled down: as §1
Sequence of ETV1 (P50549 whole entry): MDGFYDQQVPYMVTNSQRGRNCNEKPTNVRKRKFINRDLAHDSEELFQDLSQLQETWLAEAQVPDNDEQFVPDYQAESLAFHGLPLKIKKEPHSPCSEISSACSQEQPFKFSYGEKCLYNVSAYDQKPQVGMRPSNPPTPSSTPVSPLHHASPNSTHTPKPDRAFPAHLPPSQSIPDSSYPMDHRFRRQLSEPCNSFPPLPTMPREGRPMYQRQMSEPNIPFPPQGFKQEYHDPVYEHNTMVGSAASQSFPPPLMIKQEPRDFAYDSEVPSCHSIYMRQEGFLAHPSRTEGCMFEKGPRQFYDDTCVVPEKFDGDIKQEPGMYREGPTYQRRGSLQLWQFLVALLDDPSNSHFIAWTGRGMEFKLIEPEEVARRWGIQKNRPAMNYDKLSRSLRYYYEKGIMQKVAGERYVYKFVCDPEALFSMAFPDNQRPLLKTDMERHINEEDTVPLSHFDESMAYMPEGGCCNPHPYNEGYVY

Sequence of ELF4 (Q99607 whole entry): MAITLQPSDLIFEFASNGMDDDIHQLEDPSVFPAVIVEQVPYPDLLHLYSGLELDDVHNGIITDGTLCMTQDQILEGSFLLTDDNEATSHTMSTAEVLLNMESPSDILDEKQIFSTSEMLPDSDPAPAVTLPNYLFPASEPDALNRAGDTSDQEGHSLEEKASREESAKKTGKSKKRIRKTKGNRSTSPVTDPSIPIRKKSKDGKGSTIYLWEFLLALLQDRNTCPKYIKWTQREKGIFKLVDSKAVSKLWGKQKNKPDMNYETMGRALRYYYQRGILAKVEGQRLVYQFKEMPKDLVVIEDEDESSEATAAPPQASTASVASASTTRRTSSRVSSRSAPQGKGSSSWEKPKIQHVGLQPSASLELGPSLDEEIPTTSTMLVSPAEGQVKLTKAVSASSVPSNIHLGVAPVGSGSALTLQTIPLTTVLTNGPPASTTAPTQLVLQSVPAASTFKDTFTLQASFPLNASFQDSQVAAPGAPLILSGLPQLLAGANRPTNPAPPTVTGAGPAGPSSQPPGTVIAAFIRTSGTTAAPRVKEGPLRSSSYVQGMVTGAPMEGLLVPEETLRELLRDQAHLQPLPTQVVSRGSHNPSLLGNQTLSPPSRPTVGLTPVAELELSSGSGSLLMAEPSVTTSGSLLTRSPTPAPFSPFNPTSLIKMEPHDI
Sequence of ETV5 (P41161 whole entry): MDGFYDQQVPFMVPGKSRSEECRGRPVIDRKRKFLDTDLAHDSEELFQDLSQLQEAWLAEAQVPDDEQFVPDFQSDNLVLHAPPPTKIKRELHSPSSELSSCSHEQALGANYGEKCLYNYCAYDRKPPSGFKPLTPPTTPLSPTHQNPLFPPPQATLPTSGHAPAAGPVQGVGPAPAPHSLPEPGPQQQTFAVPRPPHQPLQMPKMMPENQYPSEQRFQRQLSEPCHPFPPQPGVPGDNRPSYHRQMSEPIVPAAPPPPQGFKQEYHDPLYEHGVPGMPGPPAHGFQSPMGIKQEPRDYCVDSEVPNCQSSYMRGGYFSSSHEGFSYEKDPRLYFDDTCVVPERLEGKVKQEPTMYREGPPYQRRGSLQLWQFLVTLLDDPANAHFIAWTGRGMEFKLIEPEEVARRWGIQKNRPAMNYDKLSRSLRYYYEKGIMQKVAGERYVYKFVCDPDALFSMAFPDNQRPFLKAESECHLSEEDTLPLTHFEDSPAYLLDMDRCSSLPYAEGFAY
Sequence of HSF1 (Q00613 whole entry): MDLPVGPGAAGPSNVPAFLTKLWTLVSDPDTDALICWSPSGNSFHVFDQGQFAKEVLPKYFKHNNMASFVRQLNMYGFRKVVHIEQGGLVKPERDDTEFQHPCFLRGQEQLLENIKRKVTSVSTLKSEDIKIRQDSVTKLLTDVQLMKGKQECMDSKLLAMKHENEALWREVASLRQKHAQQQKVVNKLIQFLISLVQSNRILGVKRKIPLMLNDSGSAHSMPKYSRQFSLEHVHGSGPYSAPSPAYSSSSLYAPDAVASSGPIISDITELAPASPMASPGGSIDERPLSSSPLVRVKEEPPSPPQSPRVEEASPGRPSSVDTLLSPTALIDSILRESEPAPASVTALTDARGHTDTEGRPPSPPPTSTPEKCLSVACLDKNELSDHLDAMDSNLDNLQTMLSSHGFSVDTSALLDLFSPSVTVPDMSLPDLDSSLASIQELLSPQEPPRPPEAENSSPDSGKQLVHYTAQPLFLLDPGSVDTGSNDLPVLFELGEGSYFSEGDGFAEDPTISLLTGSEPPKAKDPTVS
Sequence of ELF1 (P32519 whole entry): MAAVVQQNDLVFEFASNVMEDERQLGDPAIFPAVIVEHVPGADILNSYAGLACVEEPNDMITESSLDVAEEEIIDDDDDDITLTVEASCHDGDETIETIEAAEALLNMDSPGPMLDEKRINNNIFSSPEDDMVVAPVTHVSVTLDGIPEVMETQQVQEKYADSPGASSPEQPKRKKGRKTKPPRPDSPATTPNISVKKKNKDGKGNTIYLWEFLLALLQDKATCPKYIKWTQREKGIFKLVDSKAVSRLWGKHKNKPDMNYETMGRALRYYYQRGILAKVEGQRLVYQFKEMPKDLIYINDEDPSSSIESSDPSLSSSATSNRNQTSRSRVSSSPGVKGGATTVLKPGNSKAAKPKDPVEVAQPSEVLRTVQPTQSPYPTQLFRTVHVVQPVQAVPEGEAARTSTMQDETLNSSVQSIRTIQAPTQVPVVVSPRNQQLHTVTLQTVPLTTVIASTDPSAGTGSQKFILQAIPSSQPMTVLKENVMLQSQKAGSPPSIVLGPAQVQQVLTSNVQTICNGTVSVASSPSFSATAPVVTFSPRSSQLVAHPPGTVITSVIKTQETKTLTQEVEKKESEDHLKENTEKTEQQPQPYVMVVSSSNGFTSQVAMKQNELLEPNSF

AAGCTA: the binding signal is 1.16 fold enrichment (6-mer frequency, TF over GST control) with FLI1; 1.13 fold enrichment (6-mer frequency, TF over GST control) with ELK1; 1.08 fold enrichment (6-mer frequency, TF over GST control) with GABPA; 1.13 fold enrichment (6-mer frequency, TF over GST control) in the assay with ERG; 1.11 fold enrichment (6-mer frequency, TF over GST control) with ELF1; 1.19 fold enrichment (6-mer frequency, TF over GST control) with EHF. The binding signal in the assay with SPI1 is 1.04 fold enrichment (6-mer frequency, TF over GST control); with SPIB, 1.2 fold enrichment (6-mer frequency, TF over GST control); in the assay with ELK3, 1.21 fold enrichment (6-mer frequency, TF over GST control); with FEV, 1.13 fold enrichment (6-mer frequency, TF over GST control); with ETV5 it was 1.17 fold enrichment (6-mer frequency, TF over GST control); with HSF1, 1.29 fold enrichment (6-mer frequency, TF over GST control). The binding signal was 1.13 fold enrichment (6-mer frequency, TF over GST control) with SPIC; 1.2 fold enrichment (6-mer frequency, TF over GST control) with ELF4; 1.17 fold enrichment (6-mer frequency, TF over GST control) with ELK4; 1.12 fold enrichment (6-mer frequency, TF over GST control) in the assay with ETV2; 1.2 fold enrichment (6-mer frequency, TF over GST control) with ELF3; 1.58 fold enrichment (6-mer frequency, TF over GST control) with CRX. Also, in the assay with ETV1, the binding signal is 1.17 fold enrichment (6-mer frequency, TF over GST control).
